About 6,200 (1.8%) of roughly 340,000 compounds were called active. Roughly 10% stayed inconclusive and do not appear here. This is one part of a sample in which actives are shown more often than they occur. Calls come from the whole dose curve; as a rule, active = well fitted activation curve with a large enough effect; inconclusive = small, poorly fitted or top-dose-only effect; inactive = no such curve, though single readings can be large or run the other way.
assay: A quantitative high throughput screen for small molecules that induce DNA re-replication in SW480 colon adenocarcinoma cells.; note: nearly all actives have a fitted effect of over 55% in size; for re-replication activation: % of control where 0% means no effect; conditions: Hoechst DNA content imaging, 48 h; series mostly up to 46.1 µM
Procedure, shortened: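 Cells (250 per well) received 23 nL compound or DMSO by pin tool and were kept 48 hr at 37 C, 5% CO2. Nuclei were then stained with Hoechst for 40 min and scanned for DNA content.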
Potency is the fitted concentration of half-maximal effect.

Potency, active:
c1ccc(C(=NNc2nc3ccccc3s2)c2ccccn2)cc1 0.259 µM
O=C1C=C(c2ccc(Cl)cc2)C(=O)N1Nc1ccccc1 6.51 µM
FC(F)(F)c1nnc2c3ccccc3c(Cl)nn12 2.59 µM
CC(C)(C)c1cc(C(=O)NN)n(Cc2ccc(Cl)cc2Cl)n1 11.6 µM
COc1cc(C#Cc2ccc3cc(CCCO)oc(=O)c3c2)cc(OC)c1 3.26 µM
C=CCSc1nc2c(c(=O)[nH]c(=O)n2C)n1Cc1ccccc1 1.64 µM
COc1ccc(Nc2cc(C)nc(-n3nc(C)cc3C)n2)cc1 7.31 µM
CC(=O)/C(=N\Nc1ccc(Cl)cc1Cl)Sc1cccc2cccnc12 6.51 µM
CCCCN(CCCC)CC(O)Cn1c2ccccc2c(=O)c2ccccc21 (stereo not given) 7.31 µM
Cc1nnnn1/C(=C\c1ccccc1)C(=O)OCC(=O)N1CC2(C)CC1CC(C)(C)C2 (stereo not given) 18.4 µM
Cc1nnc(OCC(=O)NCCC2=CCCCC2)c2ccccc12 16.4 µM
COC(=O)C1=C(C)N(C)C(=O)NC1c1ccc([N+](=O)[O-])o1 (stereo not given) 23.1 µM
CCCOc1ccccc1C1CC(=O)Nc2cc3c(cc21)OCO3 (stereo not given) 3.66 µM
CCN(CC)S(=O)(=O)c1ccc(N2CCCC2)c(NC(=O)c2ccc([N+](=O)[O-])o2)c1 13 µM
CC1(C)CC(=O)C(C2c3ccccc3S(=O)(=O)c3ccccc32)C(=O)C1 4.11 µM
CCN1CCN(c2cc3nc(C)n(Cc4ccccc4)c(=O)c3cc2NC(=O)c2ccccc2F)CC1 8.2 µM
COC(=O)c1cc(N2CCNCC2)nc2ccccc12 10.3 µM
Cc1ccc(-n2[nH]c(C)c(/C=N/N3C(=O)c4cccc5cccc(c45)C3=O)c2=O)cc1 16.4 µM
c1ccc(-c2cc3c(NCC4COc5ccccc5O4)ncnc3s2)cc1 (stereo not given) 18.4 µM
CCOc1ccc(NC(=O)CN(C)C(=O)c2cccc(S(=O)(=O)N3CCCC3)c2)cc1OCC 6.51 µM

Potency, inactive:
CCCn1nc(NS(=O)(=O)c2ccc(F)cc2)c2cc3ccccc3nc21
O=C(CNC(=O)c1cccnc1)N/N=C/c1cccnc1
OC(COc1ccccc1)CN1CCN(c2cccc(Cl)c2)CC1 (stereo not given)
Cc1ccc(N2CCN(C3=NC(=O)/C(=C\c4cccs4)S3)CC2)cc1
C=CCC[C@@H](Cc1ccc(F)cc1)C(=O)OC[C@@H](C)NC(=O)[C@H](CC=C)CC(=O)N(CCO)Cc1ccccc1
CCN(C[C@H]1N[C@@](Cc2ccccc2)(C(=O)OC)[C@H]2C(=O)N(Cc3ccccc3)C(=O)[C@@H]12)C(=O)c1ccc(C)cc1
CCCCNS(=O)(=O)CCNCc1ccccc1OC
Cc1cc(C)nc(N2CCC(C(=O)Nc3ccc4c(c3)OCCO4)CC2)n1
Cc1ccc(S(=O)(=O)N2CCCCC2)cc1C(=O)N1CCN(CCO)CC1
C[C@H](CO)N1C[C@H](C)[C@@H](CN(C)Cc2ccc(-c3ccccc3)cc2)Oc2ccc(NC(=O)Cn3cnnn3)cc2C1=O
Cc1cc(C)c(C=NNc2nc3c([nH]2)c(=O)n(C)c(=O)n3C)c(C)c1
C[C@@H]1CN([C@H](C)CO)C(=O)c2cc(NC(=O)NC3CCCCC3)ccc2O[C@H]1CN(C)S(C)(=O)=O
O=C(CSc1ncnc2sccc12)NC1CCS(=O)(=O)C1 (stereo not given)
O=C(O)CC1=C(Nc2ccccc2)C(=O)N(c2ccccc2)C1c1ccc(Cl)cc1 (stereo not given)
O=C(CCCCCCCC(=O)N1CCCCC1)N1CCCCC1
CCCNC(=O)c1onc(CSc2ccc(F)cc2)c1C(=O)NC(C)C
CC(C)(C)S(=O)(=O)N1Cc2cc(CO)cc(CCO)c2[C@H]1CCO
COc1ccc(C(CNC(=O)COc2ccc([N+](=O)[O-])cc2)N2CCCCC2)cc1 (stereo not given)
CCCN1C2CCCC1CC(NC(=O)NC13CC4CC(CC(C4)C1)C3)C2 (stereo not given)
O=C1c2ccccc2C(=O)N1CCCCCCN1C(=O)c2ccccc2C1=O
CCCN=C1N(C)C[C@@H]2[C@@H]3C(=O)N(Cc4ccccc4)C(=O)[C@@H]3[C@](C)(C(=O)OC)N12
CN(CC(=O)O)C(=O)c1ccccc1
COc1cccc(NC(=O)COC(=O)c2ccc3ccccc3n2)c1
CN(C(=O)c1cccc(NC(=O)Cc2ccc(NC(=O)C3CCCN(C(=O)C4CC4)C3)cc2)c1)C1CC1 (stereo not given)
Cc1ccc(-c2ccnc3[nH]n(-c4ccccc4)c(=O)c23)cc1
Cn1nnnc1SCC(=O)Nc1cccc(S(=O)(=O)N2CCCCC2)c1
COc1cc(OC)cc(-c2c(C#Cc3ccsc3)c3cc(-c4ccc(OC)cc4F)ccc3n2C)c1
CC(CNC(=O)Cn1cnc2c(OCc3ccccc3)ncnc21)c1ccccc1 (stereo not given)
Cn1c(N)cc(=O)n(C)c1=S
O=C(COc1ccccc1F)Nc1nc(-c2ccccn2)cs1
CCCSc1ccc([C@H]2N[C@@](Cc3ccccc3)(C(=O)OC)[C@H]3C(=O)N(C)C(=O)[C@@H]23)cc1
O=C(Nc1ccccc1Cl)Nc1cccc2cccnc12
COc1ccccc1C(=O)NCC(=O)OCC(=O)NNC(=O)c1ccc(Br)cc1
Nc1ncnc2c1ncn2[C@@H]1O[C@H](CNS(=O)(=O)c2ccc(-c3ccno3)s2)[C@@H](O)[C@H]1O
CC(CN1CCOCC1)c1ccccc1 (stereo not given)
Cc1ccc(S(=O)(=O)NCC(=O)NNC(=O)c2ccc(Br)cc2)cc1C
NCCN1CCN2C(=O)CN(C(=O)c3ccccc3)CC12 (stereo not given)
COc1ccc(CC(=O)Nc2ccc(C(=O)NC(C)(C)C)cc2)cc1
O=C(CNS(=O)(=O)c1ccc2c(c1)OCCCO2)N1CCN(c2ccc(F)cc2)CC1
O=C(Nc1cccc2cccnc12)c1cccc(Cl)c1
C/C(=N/OC(=O)c1c(-c2c(F)cccc2Cl)noc1C)c1cnccn1
CN(C(=O)COC(=O)Cc1ccccc1[N+](=O)[O-])C1CCS(=O)(=O)C1 (stereo not given)
COc1ccc(C(=O)OCc2cc(=O)n3ccsc3n2)cc1F
O=C(O)C(CCc1ccccn1)c1ccccc1 (stereo not given)
CCCCNCCS(=O)(=O)NCc1ccccc1
Oc1[nH]c2ccccc2c1N=Nc1c(F)c(F)c(F)c(F)c1F
COc1ccc2sc(-c3ccc(S(C)(=O)=O)cc3)c(-c3ccc(C(N)=O)cc3)c2c1
CCOC(=O)N(Cc1ccccc1)C1CC1
CN1CCOC1c1ccc(C2OCCN2C)cc1 (stereo not given)
CCCCN1CC(COc2ccccc2)Oc2cccc(F)c2S1(=O)=O (stereo not given)
CCCc1cc(=O)[nH]c(SCC(=O)Nc2ccc(C(=O)Nc3ccccc3OC)cc2)n1
COc1ccc2c(CC(=O)NNC(=O)c3ccccc3F)coc2c1
COc1cc(CN2CCC(n3nccc3NC(=O)CCCc3ccccc3)CC2)ccc1O
Cc1ccccc1NC(=O)c1cc(S(=O)(=O)Nc2cccc(C(=O)O)c2)ccc1Cl
CN(C)c1nc(NN)nc(Nc2ccc(F)cc2)n1
COc1cc2[nH]c(=O)n(Cc3ccc(C(=O)NC4CCN(Cc5ccccc5)CC4)cc3)c(=O)c2cc1OC
COc1cc(/C=C(\C#N)c2nc3ccccc3[nH]2)ccc1O
O=C(NCCN1CCOCC1)c1cc(-c2cccs2)nc2ccccc12
COc1cc(C(=O)OCC(=O)NC23CC4CC(CC(C4)C2)C3)cc(OC)c1OC
CCOc1ccccc1NC(=O)Cc1cccs1
Cc1ccc(CN(C)CC(=O)Nc2cccc([N+](=O)[O-])c2)o1
CCCCC[C@@H]1C=C(C(=O)O)[C@H](c2ccc(C#N)cc2)N1S(=O)(=O)c1ccc(C)cc1
Cc1ccc(COc2ccc(/C=N/NC(=O)CN3CCCCC3)cc2)cc1
C=CCn1c(C)cc(C2=NNC(=NCC)SC2)c1C
O=C(O)C(c1cccs1)C1(O)CCCCC1 (stereo not given)
O=C(NN=Cc1ccc([N+](=O)[O-])cc1)C1CC1
CC(=O)C[C@H](O)CC(=O)[C@@H]1OC(=O)[C@@H](C)C/C=C\Cc2ccccc21
CCOc1ccc(S(=O)(=O)Nc2ccc(OC)nc2)cc1
O=C1COc2c1ccc(O)c2O
N#CC1(Nc2ccc(-c3ccc(Cl)cc3)cc2)CCCC1
CC(C)(C)C(=O)Nc1cccc(-c2ccc[nH]2)n1
CN(C)C(=O)CCc1ccc2c3c([nH]c2c1)[C@]1(C)[C@@H](C(=O)N2CCCCC2)C[C@H](CC(=O)NCCC2=CCCCC2)C(=O)N1CC3
COc1ccc(-c2nnc(SC(C)C(=O)NC3CC3)o2)cc1 (stereo not given)
Cc1ccc(Nc2c(O)nc[nH]c2=O)cc1C
CC(C)[C@@H](C(=O)OCC(=O)c1ccc2c(c1)NC(=O)CO2)N1C(=O)c2ccccc2C1=O
CCCOc1ccc(C(=O)CCC(=O)OC(C)C(=O)Nc2ccc(NC(C)=O)cc2)cc1 (stereo not given)

re-replication activation, inactive:
C#CCOCCOCCOCCNc1nc(N2CCN(C(=O)Cn3cc(CCO)nn3)CC2)nc(N2CCN(C(=O)[C@H](CCCCN)n3cc(CCCC)nn3)CC2)n1 7.81% [at 9.22 µM]
CN(C(=O)c1cccc(NC(=O)Cc2cccc(NC(=O)C3CCCN(C(=O)C4CC4)C3)c2)c1)C1CCC1 (stereo not given) 3.52% [at 9.22 µM]
CC(=O)CSc1nc(CCc2ccccc2)c(C#N)c(=O)[nH]1 4.33% [at 1.84 µM]
COC(=O)CSC1=C(C#N)C(c2ccccc2OC)C(C(=O)OC)C(=O)N1 (stereo not given) 0.322% [at 9.22 µM]

From PubChem BioAssay AID624297 (National Center for Advancing Translational Sciences (NCATS), 2012)
